Assay results taken from a collection of fitness landscapes (doi:10.1126/science.1257360).
The full ranking holds about 140,000 sequences; the median of “enrichment ratio after two sorts for PhoP signalling” is about 0, and the highest 2% start at about 11. The list comes from a sample in which the highest values are over-represented; it also holds similar and randomly drawn sequences.

B1: PhoQ; a variant is named by its letters at X, in order, P23837 (parent)
chain: MKKLLRLFFPLSLRVRFLLATAAVVLVLSLAYGMVALIGYSVSFDKTTFRLLRGESNLFYTLAKWENNKLHVELPENIDKQSPTMTLIYDENGQLLWAQRDVPWLMKMIQPDWLKSNGFHEIEADVNDTSLLLSGDHSIQQQLQEVREDDDDAEMTHSVAVNVYPATSRMPKLTIVVVDTIPVELKSSYMVWSWFIYVLSANLLLVIPLLWVAAWWSLRPIEALAKEVRELEEHNRELLNPATTRELTSLVRNLNRLLKSERERYDKYRTTLTDLTHSLKTPLXXLQXXLRSLRSEKMSVSDAEPVMLEQISRISQQIGYYLHRASMRGGTLLSRELHPVAPLLDNLTSALNKVYQRKGVNISLDISPEISFVGEQNDFVEVMGNVLDNACKYCLEFVEISARQTDEHLYIVVEDDGPGIPLSKREVIFDRGQRVDTLRPGQGVGLAVAREITEQYEGKIVAGESMLGGARMEVIFGRQHSAPKDE

Variants of: B1
Assay: enrichment ratio after two sorts for PhoP signalling (ratio (wild type AVST 3.29)); higher = more functional
Details: with PhoP (E. coli)

| Variant | enrichment ratio |
| --- | --- |
| RQGG | ≤ 0.25 |
| RQFP | ≤ 0.25 |
| PNPW | ≤ 0.25 |
| RIWK | ≤ 0.25 |
| NTQW | ≤ 0.25 |
| QDPH | ≤ 0.25 |
| RWEP | ≤ 0.25 |
| KYTN | ≤ 0.25 |
| VLTN | ≤ 0.25 |
| DMTN | ≤ 0.25 |
| AMTN | 27.1 |
| GHTN | 12.9 |
| THTN | 4.21 |
| VHTN | ≤ 0.25 |
| NMTN | ≤ 0.25 |
| STTN | 19.3 |
| WITN | ≤ 0.25 |
| SQTN | 8.46 |
| TMTN | 13.4 |
| YVCF | 0.805 |
| PGGT | ≤ 0.25 |
| RGRC | ≤ 0.25 |
| FMKW | ≤ 0.25 |
| TWYE | ≤ 0.25 |

| Variant | enrichment ratio |
| --- | --- |
| YSAH | ≤ 0.25 |
| HNNM | ≤ 0.25 |
| QGTS | ≤ 0.25 |
| SVTN | 16.4 |
| DETN | ≤ 0.25 |
| TETN | 24.4 |
| VCTN | ≤ 0.25 |
| KCTN | ≤ 0.25 |
| KFTN | ≤ 0.25 |
| SPTN | ≤ 0.25 |
| ATTN | 20.6 |
| GTTN | ≤ 0.25 |
| NETN | ≤ 0.25 |
| TCTN | 22.5 |
| YTTN | ≤ 0.25 |
| RCRT | ≤ 0.25 |
| YSIQ | ≤ 0.25 |
| WKRH | ≤ 0.25 |
| LAIW | ≤ 0.25 |
| NWSE | ≤ 0.25 |
| LYIV | ≤ 0.25 |
| WHIR | ≤ 0.25 |
| YPIA | ≤ 0.25 |
| GPAN | ≤ 0.25 |

| Variant | enrichment ratio |
| --- | --- |
| AKTN | ≤ 0.25 |
| KSTN | ≤ 0.25 |
| AITN | 22.4 |
| FIQE | ≤ 0.25 |
| GTVS | ≤ 0.25 |
| GCVI | ≤ 0.25 |
| GIFA | ≤ 0.25 |
| GNMI | 46.4 |
| GTMI | ≤ 0.25 |
| GIGD | ≤ 0.25 |
| GNVI | 14.7 |
| GYMI | ≤ 0.25 |
| GIVI | 6.54 |
| GIMI | 25.7 |
| EHCK | ≤ 0.25 |
| DQHH | ≤ 0.25 |
| AQEG | ≤ 0.25 |
| LKYY | ≤ 0.25 |
| FGWK | ≤ 0.25 |
| SEER | ≤ 0.25 |
| RPGL | ≤ 0.25 |
| QENH | 70.4 |
| QQNS | 8.87 |
| QLNH | ≤ 0.25 |

| Variant | enrichment ratio |
| --- | --- |
| QQSH | ≤ 0.25 |
| QPNH | ≤ 0.25 |
| QQNH | 12.7 |
| HNFM | ≤ 0.25 |
| KEFR | ≤ 0.25 |
| THMP | ≤ 0.25 |
| HPVY | ≤ 0.25 |
| MNCR | ≤ 0.25 |
| RSFL | ≤ 0.25 |
| YTFQ | ≤ 0.25 |
| TIGM | 21.8 |
| TINS | 9.25 |
| TINM | 15.1 |
| TITM | 17.6 |
| TIWM | ≤ 0.25 |
| TICK | 1.1 |
| TINY | ≤ 0.25 |
| TIPM | ≤ 0.25 |
| AIQM | ≤ 0.25 |
| TIQM | 48.5 |
| RIQM | ≤ 0.25 |
| TIYM | 2.83 |
| PGVE | ≤ 0.25 |
| FAIN | 0.294 |

| Variant | enrichment ratio |
| --- | --- |
| WTRP | ≤ 0.25 |
| TKVF | 3.68 |
| ANGQ | ≤ 0.25 |
| SYDT | ≤ 0.25 |
| PICE | ≤ 0.25 |
| LWID | ≤ 0.25 |
| FPRV | ≤ 0.25 |
| TRYF | ≤ 0.25 |
| GPCS | ≤ 0.25 |
| NCLV | 1.12 |
| AACK | ≤ 0.25 |
| AACE | 6.4 |
| AACS | 17.3 |
| IACL | ≤ 0.25 |
| KACV | ≤ 0.25 |
| AACV | 16.2 |
| AACI | 12.2 |
| AACA | 7.7 |
| AANL | ≤ 0.25 |
| AACL | 11.3 |
| AAAI | 1.63 |
| ANCV | 3.79 |
| NQPV | ≤ 0.25 |
| KGDN | ≤ 0.25 |

| Variant | enrichment ratio |
| --- | --- |
| WHVG | ≤ 0.25 |
| HKAD | ≤ 0.25 |
| LHMM | ≤ 0.25 |
| SKQW | ≤ 0.25 |
| QCCL | ≤ 0.25 |
| LETR | ≤ 0.25 |
| DAMY | ≤ 0.25 |
| MRVV | ≤ 0.25 |
| ASVV | 14.5 |
| ASVK | 0.907 |
| ASVY | 2.98 |
| ASVT | 15.2 |
| ASRL | ≤ 0.25 |
| ASMQ | 29.9 |
| ASTD | ≤ 0.25 |
| ASVL | 16.7 |
| ASHQ | ≤ 0.25 |
| KSVV | ≤ 0.25 |
| ASVA | 4.82 |
| EVAW | ≤ 0.25 |
| DHDV | ≤ 0.25 |
| YAYW | ≤ 0.25 |
| ANRY | ≤ 0.25 |
| RTRT | ≤ 0.25 |

| Variant | enrichment ratio |
| --- | --- |
| WPGL | ≤ 0.25 |
| ASQN | ≤ 0.25 |
| KSVG | ≤ 0.25 |
| ASVC | 5.25 |
| AHAF | ≤ 0.25 |
| ASMD | ≤ 0.25 |
| ASVG | 14.7 |
| KSAF | ≤ 0.25 |
| ASAF | 15.1 |
| ASNL | 4.93 |
| ASMN | 19.6 |
| ASMG | 17.6 |
| ASMW | 5.78 |
| VSHV | ≤ 0.25 |
| ELII | ≤ 0.25 |
| DHGN | ≤ 0.25 |
| NHFI | ≤ 0.25 |
| QTFL | 1.72 |
| YDLL | ≤ 0.25 |
| QRFQ | ≤ 0.25 |
| EHKV | ≤ 0.25 |
| LCMI | ≤ 0.25 |
| IHER | ≤ 0.25 |
| LAPE | ≤ 0.25 |

| Variant | enrichment ratio |
| --- | --- |
| VIMD | ≤ 0.25 |
| ASVM | 12.1 |
| AITG | 11.5 |
| ASVP | ≤ 0.25 |
| VHTG | ≤ 0.25 |
| ASRK | ≤ 0.25 |
| VRSI | ≤ 0.25 |
| ASMA | 2.9 |
| ASVI | 5.75 |
| ASSI | 15.8 |
| AMTG | 2.78 |
| KSMK | ≤ 0.25 |
| ASMK | 17 |
| YVIL | ≤ 0.25 |
| LYCG | ≤ 0.25 |
| RRIS | ≤ 0.25 |
| NHAY | ≤ 0.25 |
| QIHN | ≤ 0.25 |
| YWDR | ≤ 0.25 |
| YHEQ | ≤ 0.25 |
| IKMW | ≤ 0.25 |
| ASEG | ≤ 0.25 |
| ASMV | 7.76 |
| ASMS | 5.31 |

| Variant | enrichment ratio |
| --- | --- |
| ASVE | 21.7 |
| ASHE | ≤ 0.25 |
| ASWG | ≤ 0.25 |
| KSVE | ≤ 0.25 |
| ASIG | 12 |
| ASTG | 14.7 |
| ASMI | 13.5 |
| PNRW | ≤ 0.25 |
| LAVR | ≤ 0.25 |
| IMSG | ≤ 0.25 |
| RHEW | ≤ 0.25 |
| QSKD | ≤ 0.25 |
| VADS | ≤ 0.25 |
| DWYQ | ≤ 0.25 |
| YRSW | ≤ 0.25 |
| MAAS | 1.31 |
| DMAS | ≤ 0.25 |
| MMAS | 15.4 |
| ICAS | ≤ 0.25 |
| YTAS | ≤ 0.25 |
| MKAS | ≤ 0.25 |
| MFAS | ≤ 0.25 |
| TMAS | 15 |
| KMAS | ≤ 0.25 |

| Variant | enrichment ratio |
| --- | --- |
| VCAS | ≤ 0.25 |
| MTAS | 12 |
| MCAS | 14 |
| NQNV | ≤ 0.25 |
| NTIL | ≤ 0.25 |
| MCAI | 8.95 |
| GQFV | ≤ 0.25 |
| PTRG | ≤ 0.25 |
| IQLY | ≤ 0.25 |
| QVYW | ≤ 0.25 |
| GCPS | ≤ 0.25 |
| TSMN | 12.3 |
| GGMN | ≤ 0.25 |
| RGMN | ≤ 0.25 |
| KSMN | ≤ 0.25 |
| FSMN | 1.56 |
| THMN | 12.7 |
| NHMN | ≤ 0.25 |
| TGMN | 34.8 |
| SHMN | ≤ 0.25 |
| RHML | ≤ 0.25 |
| RVMN | ≤ 0.25 |
| GNFW | ≤ 0.25 |
| LDMA | ≤ 0.25 |

| Variant | enrichment ratio |
| --- | --- |
| ESWV | ≤ 0.25 |
| KCLD | ≤ 0.25 |
| RANI | ≤ 0.25 |
| GSCV | 16.6 |
| GSCI | 10.8 |
| GSMW | ≤ 0.25 |
| GSCL | 21.5 |
| GSCS | 5.76 |
| GSCA | 0.424 |
| GSIV | 8.6 |
| GSWV | ≤ 0.25 |
| GSMV | 17.2 |
| FTHE | ≤ 0.25 |
| HIYR | ≤ 0.25 |
| AWLF | ≤ 0.25 |
| YRSQ | ≤ 0.25 |
| HSWV | ≤ 0.25 |
| HSMW | ≤ 0.25 |
| HSMH | ≤ 0.25 |
| HSMI | 17.4 |
| HSMV | 17 |
| HSMG | 1.29 |
| WYLH | ≤ 0.25 |
| TLFF | ≤ 0.25 |

| Variant | enrichment ratio |
| --- | --- |
| AINV | ≤ 0.25 |
| SNRK | ≤ 0.25 |
| QKYP | ≤ 0.25 |
| IVDD | ≤ 0.25 |
| VLPC | ≤ 0.25 |
| HDDH | ≤ 0.25 |
| WDDD | ≤ 0.25 |
| STSC | 11.6 |
| SRSC | ≤ 0.25 |
| SQSC | 11.7 |
| CMSC | 39.5 |
| MMSC | ≤ 0.25 |
| KQSC | ≤ 0.25 |
| YTSC | ≤ 0.25 |
| SDSC | 2.35 |
| TLSC | 8.65 |
| FVKG | ≤ 0.25 |
| PVCQ | ≤ 0.25 |
| MPMY | ≤ 0.25 |
| HPTD | ≤ 0.25 |
| MFHP | ≤ 0.25 |
| IYSH | ≤ 0.25 |
| AKAH | 4.55 |
| TGAH | 9.14 |

| Variant | enrichment ratio |
| --- | --- |
| TGAT | 18.1 |
| TGNT | 15.8 |
| TGNY | 16.9 |
| RGNY | ≤ 0.25 |
| GGNT | ≤ 0.25 |
| GGAT | ≤ 0.25 |
| RGAT | ≤ 0.25 |
| AGAH | 11.2 |
| RGNT | ≤ 0.25 |
| GGNY | ≤ 0.25 |
| IMPT | ≤ 0.25 |
| STPE | ≤ 0.25 |
| SDDK | ≤ 0.25 |
| DTVG | ≤ 0.25 |
| MNVA | ≤ 0.25 |
| LNLH | ≤ 0.25 |
| MLMR | ≤ 0.25 |
| AGDT | ≤ 0.25 |
| CQVY | 5.8 |
| AGKR | ≤ 0.25 |
| CQWS | ≤ 0.25 |
| AGAT | 11.3 |
| CQNY | 12.1 |
